Reference: PubChem BioAssay (Tox21)
Results filed as inconclusive are left out. Calls of active or inactive are those of the source. Unless noted, the call rests on the fitted dose curve.

test: qHTS assay to identify small molecule antagonists of the vitamin D receptor (VDR) signaling pathway - cell viability counter screen (AID 743225; active means well fitted cell-killing curve with a large enough effect in the repeat runs; further: nearly all actives have a fitted effect of over 50% in size); details: VDR-bla HEK293T viability, CellTiter-Glo luminescence, 16 h; series mostly up to 61 µM
Summary of the method: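 Luminescent cell viability (CellTiter-Glo) in VDR-bla HEK 293T cells after 16 h compound exposure at 37C in the presence of 3 nM final 1-alpha,25-dihydroxy vitamin D3.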

SMILES	outcome
O=[N+]([O-])c1ccc(Oc2ccc(Cl)cc2Cl)cc1	inactive
CC(C)(C)OOC(C)(C)C	inactive
Cc1ccccc1O	inactive
c1ccc(OP(Oc2ccccc2)Oc2ccccc2)cc1	inactive

test: qHTS assay to identify small molecule agonists of the NFkB signaling pathway (AID 1159509; active means well fitted curve in the direction sought with a large enough effect in the signal ratio in the repeat runs, not every such curve was filed as active; the % refers to the signal ratio); details: NFkB-bla ME-180 cells, beta-lactamase FRET ratio, 5 h; series mostly up to 61 µM
Summary of the method: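 Beta-lactamase reporter assay run in quantitative high-throughput format on an NF-kB-responsive ME-180 line, with 5 hr compound treatment and a FRET-based blue/green fluorescence readout.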

SMILES	outcome
COC(=O)c1ccccc1C(=O)OC	inactive
O=c1n(Cl)c(=O)n(Cl)c(=O)n1Cl	inactive
Oc1ccccc1Cl	inactive
O=C1CCCN1	inactive
Clc1ccc(Cl)cc1	inactive
O=c1[nH]c(=O)[nH]c(=O)[nH]1	inactive
CNC(=O)Oc1ccccc1OC(C)C	inactive
CC(=O)C=C(C)C	inactive
CCOC(=O)c1ccccc1C(=O)OCC	inactive
C1CC2OC2CC1C1CO1 (configuration not stated)	inactive
COC(=O)NC(=S)Nc1ccccc1NC(=S)NC(=O)OC	inactive
COC(=O)c1ccccc1N	inactive
Cc1ccc(N)cc1N	inactive
[O-][Cl+2]([O-])O	inactive
O=[N+]([O-])c1ccccc1	inactive
O=NN1CCCC1	inactive
O=NN1CCCCCCC1	inactive
CN(C)CCO	inactive

SMILES	outcome
CCC[CH2][Sn]([Cl])([Cl])[Cl]	inactive
C#CCN(C)[C@H](C)Cc1ccccc1	inactive
CC(C)NC(=O)N1CC(=O)N(c2cc(Cl)cc(Cl)c2)C1=O	inactive
c1ccc(-c2ccccc2)cc1	inactive
Cc1cc(Cl)ccc1O	inactive
CCC[N+](=O)[O-]	inactive
Cc1ccc([N+](=O)[O-])cc1C	inactive
C=CC(N)=O	inactive
C=CCO	inactive
CC1OC(C)OC(C)O1 (configuration not stated)	inactive
C[C@]12CC[C@H]3[C@@H](CC[C@@]45O[C@@H]4C(O)=C(C#N)C[C@]35C)[C@@H]1CC[C@@H]2O	inactive
O=S(=O)(c1ccc(Cl)cc1)c1cc(Cl)c(Cl)cc1Cl	inactive
Nc1ccc(Br)cc1	inactive
COc1ccc2c3c1O[C@H]1[C@@H](O)C=C[C@H]4[C@@H](C2)N(C)CC[C@@]341	inactive
O=[N+]([O-])c1ccc(Oc2ccc(Cl)cc2Cl)cc1	inactive
CC(C)(C)OOC(C)(C)C	inactive
Cc1ccccc1O	inactive
c1ccc(OP(Oc2ccccc2)Oc2ccccc2)cc1	inactive

test: qHTS assay to identify small molecule agonists of the NFkB signaling pathway - cell viability counter screen (AID 1159515); details: NFkB-bla ME-180 viability, CellTiter-Glo luminescence, 5 h; series mostly up to 61 µM; further: nearly all actives have a fitted effect of over 55% in size
Summary of the method: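 Cells are seeded (2,000 NFkB-bla ME-180 per well), rested overnight, and dosed with DMSO-dissolved compounds for 5 hr at 37 C. Viability is then read by CellTiter-Glo luminescence after 30 min at room temperature.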

SMILES	outcome
COC(=O)c1ccccc1C(=O)OC	inactive
O=c1n(Cl)c(=O)n(Cl)c(=O)n1Cl	inactive
Oc1ccccc1Cl	inactive
O=C1CCCN1	inactive
Clc1ccc(Cl)cc1	inactive
O=c1[nH]c(=O)[nH]c(=O)[nH]1	inactive
CNC(=O)Oc1ccccc1OC(C)C	inactive
CC(=O)C=C(C)C	inactive
CCOC(=O)c1ccccc1C(=O)OCC	inactive
C1CC2OC2CC1C1CO1 (configuration not stated)	inactive
COC(=O)NC(=S)Nc1ccccc1NC(=S)NC(=O)OC	inactive
COC(=O)c1ccccc1N	inactive
Cc1ccc(N)cc1N	inactive
[O-][Cl+2]([O-])O	inactive
O=[N+]([O-])c1ccccc1	inactive
O=NN1CCCC1	inactive
O=NN1CCCCCCC1	inactive
CN(C)CCO	inactive

SMILES	outcome
CCC[CH2][Sn]([Cl])([Cl])[Cl]	inactive
C#CCN(C)[C@H](C)Cc1ccccc1	inactive
CC(C)NC(=O)N1CC(=O)N(c2cc(Cl)cc(Cl)c2)C1=O	inactive
c1ccc(-c2ccccc2)cc1	inactive
Cc1cc(Cl)ccc1O	inactive
CCC[N+](=O)[O-]	inactive
Cc1ccc([N+](=O)[O-])cc1C	inactive
C=CC(N)=O	inactive
C=CCO	inactive
CC1OC(C)OC(C)O1 (configuration not stated)	inactive
C[C@]12CC[C@H]3[C@@H](CC[C@@]45O[C@@H]4C(O)=C(C#N)C[C@]35C)[C@@H]1CC[C@@H]2O	inactive
O=S(=O)(c1ccc(Cl)cc1)c1cc(Cl)c(Cl)cc1Cl	inactive
Nc1ccc(Br)cc1	inactive
COc1ccc2c3c1O[C@H]1[C@@H](O)C=C[C@H]4[C@@H](C2)N(C)CC[C@@]341	inactive
O=[N+]([O-])c1ccc(Oc2ccc(Cl)cc2Cl)cc1	inactive
CC(C)(C)OOC(C)(C)C	inactive
Cc1ccccc1O	inactive
c1ccc(OP(Oc2ccccc2)Oc2ccccc2)cc1	inactive

test: qHTS assay to identify small molecule agonists of the endoplasmic reticulum stress response signaling pathway (AID 1159516; active means well fitted activation curve with a large enough effect in the signal ratio in the repeat runs, not every such curve was filed as active; the % refers to the signal ratio); details: ESRE-bla HeLa, ER stress beta-lactamase reporter, 5 h; series mostly up to 61 µM
Summary of the method: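 Cells are seeded at 1,500 per well and incubated overnight. Compounds in DMSO are added for 5 hr at 37 C, then beta-lactamase FRET substrate for 2 hr at room temperature, and fluorescence at 460 and 530 nm is measured.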

SMILES	outcome
COC(=O)c1ccccc1C(=O)OC	inactive
O=c1n(Cl)c(=O)n(Cl)c(=O)n1Cl	inactive
Oc1ccccc1Cl	inactive
O=C1CCCN1	inactive
Clc1ccc(Cl)cc1	inactive
O=c1[nH]c(=O)[nH]c(=O)[nH]1	inactive
CNC(=O)Oc1ccccc1OC(C)C	inactive
CC(=O)C=C(C)C	inactive
CCOC(=O)c1ccccc1C(=O)OCC	inactive
C1CC2OC2CC1C1CO1 (configuration not stated)	inactive
COC(=O)NC(=S)Nc1ccccc1NC(=S)NC(=O)OC	inactive
COC(=O)c1ccccc1N	inactive
Cc1ccc(N)cc1N	inactive
[O-][Cl+2]([O-])O	inactive
O=[N+]([O-])c1ccccc1	inactive
O=NN1CCCC1	inactive
O=NN1CCCCCCC1	inactive
CN(C)CCO	inactive

SMILES	outcome
CCC[CH2][Sn]([Cl])([Cl])[Cl]	inactive
C#CCN(C)[C@H](C)Cc1ccccc1	inactive
CC(C)NC(=O)N1CC(=O)N(c2cc(Cl)cc(Cl)c2)C1=O	inactive
c1ccc(-c2ccccc2)cc1	inactive
Cc1cc(Cl)ccc1O	inactive
CCC[N+](=O)[O-]	inactive
Cc1ccc([N+](=O)[O-])cc1C	inactive
C=CC(N)=O	inactive
C=CCO	inactive
CC1OC(C)OC(C)O1 (configuration not stated)	inactive
C[C@]12CC[C@H]3[C@@H](CC[C@@]45O[C@@H]4C(O)=C(C#N)C[C@]35C)[C@@H]1CC[C@@H]2O	inactive
O=S(=O)(c1ccc(Cl)cc1)c1cc(Cl)c(Cl)cc1Cl	inactive
Nc1ccc(Br)cc1	inactive
COc1ccc2c3c1O[C@H]1[C@@H](O)C=C[C@H]4[C@@H](C2)N(C)CC[C@@]341	inactive
O=[N+]([O-])c1ccc(Oc2ccc(Cl)cc2Cl)cc1	inactive
CC(C)(C)OOC(C)(C)C	inactive
Cc1ccccc1O	inactive
c1ccc(OP(Oc2ccccc2)Oc2ccccc2)cc1	inactive
